Data as given in PubChem BioAssay AID1159580 (chemical genetic matrix, 2015).
Where “and” joins values, the source holds several entries; their conditions need not be identical. Equal values may be shown once. Hit rate of the full screen: of about 5,500 compounds, about 2,000 (36%) were called active. About 18% were inconclusive and are not listed. No stated cut-off is given here; in the data, active means normalized growth mostly below about 0.91 (no sharp cut-off); inconclusive means no clear call, values can overlap the other calls; inactive means mostly above about 0.92. This is one part of the list.

Assay: chemical genetic growth profiling, strain panel (AID 1159580);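 further: tested at 20 µM; growth read once vehicle control cultures reached saturation at 30 °C; 1 = growth at the plate median or of vehicle wells; lower values mean less growth of the strain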
Conditions: S. cerevisiae deletion strains, growth OD

Measured: normalized growth

Cn1cnc2c1c(=O)[nH]c(=O)n2C
inactive: locus YAL013W, strain DEP1, active compounds read low 1.01 | locus YAL021C, strain ccr4, active compounds read low 0.952 | locus YAL026C, strain drs2, active compounds read low 0.989 | locus YAL030W, strain snc1, active compounds read low 0.985 | locus YAL040C, strain CLN3, active compounds read low 0.992 | locus YBL061C, strain skt5, active compounds read low 0.985 | locus YBR009C, strain hhf1, active compounds read low 0.997 | locus YBR021W, strain FUR4, active compounds read low 0.991 | locus YBR023C, strain chs3, active compounds read low 1 | locus YBR171W, strain sec66, active compounds read low 0.99 | locus YBR229C, strain ROT2, active compounds read low 1.01 | locus YBR231C, strain swc5, active compounds read low 0.985 | locus YBR279W, strain paf1, active compounds read low 0.997 | locus YCL011C, strain gbp2, active compounds read low 0.978 | locus YCL016C, strain dcc1, active compounds read low 0.993 | locus YCL029C, strain bik1, active compounds read low 1.03 | locus YCL061C, strain MRC1 (second series), active compounds read low 1.01 | locus YCL061C, strain MRC1, active compounds read low 0.984 | locus YCL069W, strain vba3, active compounds read low 0.983 | locus YCR088W, strain abp1, active compounds read low 0.991 | locus YDL005C, strain med2, active compounds read low 0.989 | locus YDL035C, strain GPR1, active compounds read low 1.01 | locus YDL040C, strain nat1, active compounds read low 0.992 | locus YDL074C, strain BRE1, active compounds read low 1.02 | locus YDL101C, strain DUN1, active compounds read low 1.02 | locus YDL134C, strain PPH21, active compounds read low 1.01 | locus YDL185W, strain tfp1, active compounds read low 1.01 | locus YDL192W, strain arf1, active compounds read low 1.01 | locus YDR001C, strain nth1, active compounds read low 0.984 | locus YDR069C, strain doa4, active compounds read low 0.959 | locus YDR101C, strain arx1, active compounds read low 1.01 | locus YDR137W, strain rgp1, active compounds read low 1.03 | locus YDR150W, strain NUM1, active compounds read low 1.01 | locus YDR159W, strain sac3, active compounds read low 0.973 | locus YDR162C, strain NBP2, active compounds read low 1.01 | locus YDR195W, strain ref2 0.944 | locus YDR297W, strain sur2, active compounds read low 0.991 | locus YDR318W, strain mcm21, active compounds read low 1.03 | locus YDR334W, strain swr1, active compounds read low 0.98 | locus YDR335W, strain msn5, active compounds read low 0.976 | locus YDR363W, strain ESC2, active compounds read low 0.998 | locus YDR388W, active compounds read low 1.01 | locus YDR392W, strain spt3, active compounds read low 0.993 | locus YDR502C, strain sam2, active compounds read low 1 | locus YEL003W, strain gim4, active compounds read low 0.988 | locus YEL037C, strain rad23, active compounds read low 0.993 | locus YEL061C, strain CIN8 (second series), active compounds read low 0.974 | locus YEL061C, strain CIN8, active compounds read low 1.01 | locus YER002W, strain NOP16, active compounds read low 1.04 | locus YER015W, strain faa2, active compounds read low 0.981 | locus YER016W, strain bim1, active compounds read low 0.991 | locus YER110C, active compounds read low 1.01 | locus YER111C, strain swi4, active compounds read low 0.985 | locus YER155C, strain BEM2 (second series), active compounds read low 1 | locus YER155C, strain BEM2, active compounds read low 1.01 | locus YER167W, strain BCK2, active compounds read low 1.01 | locus YFR010W, strain ubp6, active compounds read low 0.971 | locus YGL078C, strain dbp3, active compounds read low 1.01 | locus YGL086W, strain mad1, active compounds read low 1 | locus YGL167C, strain pmr1, active compounds read low 0.976 | locus YGL173C, strain kem1, active compounds read low 0.988 | locus YGL227W, strain vid30, active compounds read low 0.994 | locus YGL240W, strain doc1, active compounds read low 0.966 | locus YGL248W, strain PDE1, active compounds read low 1.01 | locus YGL253W, strain hxk2, active compounds read low 0.99 | locus YGR078C, strain PAC10, active compounds read low 1.01 | locus YGR135W, strain pre9, active compounds read low 1.02 | locus YGR229C, strain SMI1, active compounds read low 1.02 and 1.05 | locus YGR252W, strain gcn5, active compounds read low 1.01 | locus YHR013C, strain ard1, active compounds read low 0.961 | locus YHR027C, strain rpn1, active compounds read low 0.972 | locus YHR030C, strain SLT2, active compounds read low 1.01 and 0.97 | locus YHR079C, strain IRE1 (second series), active compounds read low 1.02 | locus YHR079C, strain IRE1, active compounds read low 0.996 | locus YHR094C, strain hxt1, active compounds read low 1.01 | locus YHR129C, strain ARP1, active compounds read low 1.01 | locus YHR142W, strain chs7, active compounds read low 0.999 | locus YHR200W, strain rpn10, active compounds read low 1 | locus YIL066C, strain RNR3, active compounds read low 1.02 | locus YIL073C, strain SPO22, active compounds read low 1.05 | locus YIL125W, strain kgd1, active compounds read low 1.01 | locus YIR030C, strain dcg1, active compounds read low 1.01 | locus YJL092W, strain hpr5, active compounds read low 0.989 | locus YJL095W, strain BCK1 (second series), active compounds read low 0.996 | locus YJL095W, strain BCK1, active compounds read low 1.03 and 0.985 | locus YJL115W, strain asf1, active compounds read low 0.976 | locus YJL129C, strain trk1, active compounds read low 0.963 | locus YJL134W, strain LCB3, active compounds read low 1.01 | locus YJL154C, strain vps35, active compounds read low 0.995 | locus YJL164C, strain tpk1, active compounds read low 0.978 | locus YJL166W, strain qcr8, active compounds read low 0.992 | locus YJL168C, strain set2, active compounds read low 1.01 | locus YJL187C, strain SWE1 (second series), active compounds read low 1.03 | locus YJL187C, strain SWE1, active compounds read low 0.983 | locus YJR043C, strain POL32, active compounds read low 1.01 | locus YJR066W, strain TOR1, active compounds read low 0.963
